# Results: PubChem BioAssay (EPA / NIEHS)
# Inconclusive results are not listed. Calls of active or inactive are those of the source. The calls were made as follows, unless noted: active = hit-call score of the fitted dose curve at least 0.9, where 1 is the maximum; inconclusive = response in the unintended direction; inactive = score below 0.9.
# Legend:
# [1] = molecular target: Nucleoli Translocation, AR (gene 367) (UniProt P10275); assay: UPITT_HCI_U2OS_AR_TIF2_Nucleoli_Antagonist: University of Pittsburgh U2OS Androgen Receptor-Transcriptional Intermediary Factor 2 (AR-TIF2) Antagonism High Content Imaging Assay for Nucleoli Translocation (AID 2283997)
# How it was run: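 An antagonist-mode imaging screen: engineered U2OS (AR-RFP, TIF2-GFP) exposed to 20 uM compound, 0.2% DMSO. Activity reflects nucleolar red fluorescence change relative to DHT baseline.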
# [2] = molecular target: Nucleoli Translocation, AR (gene 367) (UniProt P10275); assay: UPITT_HCI_U2OS_AR_TIF2_Nucleoli_Agonist: University of Pittsburgh U2OS Androgen Receptor-Transcriptional Intermediary Factor 2 (AR-TIF2) Agonism High Content Imaging Assay for Nucleoli Translocation (AID 2283998)
# How it was run: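 Readout is red (AR-RFP) fluorescence localized to nucleoli, measured by high-content imaging and analysed for increase relative to DMSO. Compound series spanned 0.195 to 50 uM final in 0.5% DMSO.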
# PGR (gene 5241) [3] = molecular target: PGR (gene 5241) (UniProt P06401); assay: TOX21_PR_BLA_Followup_Antagonist_ratio: Tox21 HEK293 Progesterone Receptor (PR) Antagonism Beta-lactamase Follow-Up Assay, Ratio (AID 2283934);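 also: PR-UAS-bla HEK293T cells stimulated with 1 nM R5020 agonist for 16 hr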
# Protocol: TOX21_PR_BLA_Followup is a secondary assay for specificity for the TOX21_PR_BLA_Agonist assay. To differentiate true PR agonists from cytotoxic substances, this follow up assay is multiplexed with a cell viability assay. The compounds were also tested for auto fluorescence that may interfere with the biological target readout resulting in potential false positives and/or negatives. To identify the compounds that stimulate PR signaling, a PR-UAS-bla GripTite cell line i.e. PR-UAS-bla HEK293T (Invitrogen, Carlsbad, CA, USA) containing a beta-lactamase reporter gene under the control of an UAS response element was used to screen Tox21 10K compound library. The cytotoxicity of the Tox21 compound library against the PR-bla cell line was tested in parallel by measuring the cell viability using CellTiter-Glo assay in the same wells. TOX21_PR_BLA_Followup_Antagonist_ratio is an assay readout measuring reporter gene via receptor activity and designed using inducible reporter (beta lactamase induction) detected with GAL4 b-lactamase reporter gene. The signal is derived from the ratio of cleaved (ch2) to uncleaved (ch1) reporter gene substrate used as the measure of target activity.Data from the assay component TOX21_PR_BLA_Followup_Antagonist_ratio was analyzed into 1 assay endpoint. This assay endpoint, TOX21_PR_BLA_Followup_Antagonist_ratio, was analyzed in the positive analysis fitting direction relative to DMSO as the negative control and baseline of activity. Using a type of inducible reporter, measures of receptor for gain-of-signal activity can be used to understand the reporter gene at the pathway-level as they relate to the gene NR3C3. Furthermore, this assay endpoint can be referred to as a primary readout, because this assay has produced multiple assay endpoints where this ratio serves a reporter gene function to understand target activity. To generalize the intended target to other relatable targets, this assay endpoint is annotated to the nuclear receptor intended target family, where the subfamily is steroidal.
# Assay Protocol: PR-UAS-bla HEK293T cells were dispensed at 3,000 cells/4 uL of assay medium containing 2% charcoal stripped FBS per well into black wall/clear-bottom 1536-well plates using a Multidrop Combi (ThermoFisher Scientific, Waltham, MA) dispenser. […] After the plates were incubated at room temperature for 2 hours, fluorescence intensity was measured by an Envision plate reader (PerkinElmer, Shelton, CT).
# [4] = TOX21_PR_BLA_Followup_Agonist_viability: Viability Assessment in the Tox21 HEK293 Progesterone Receptor (PR) Agonism Beta-lactamase Follow-Up Assay (AID 2283935);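 also: signal loss means lower viability so actives are cytotoxic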
# How it was run: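 Run multiplexed with the beta-lactamase FRET read, this endpoint measures ATP by CellTiter-Glo luminescence (30 min, room temperature). PR-UAS-bla HEK293T cells received compound 6 hr after plating and were then incubated 16 hr at 37C in 2% stripped serum.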
# [5] = TOX21_PR_BLA_Followup_Antagonist_viability: Viability Assessment in the Tox21 HEK293 Progesterone Receptor (PR) Antagonism Beta-lactamase Follow-Up Assay (AID 2283936);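 also: cells exposed to compound with R5020 agonist for 16 h; hits lower the luminescence signal meaning cytotoxicity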
# How it was run: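 PR-UAS-bla HEK293T cells in medium with 2% charcoal-stripped FBS were treated with compounds plus R5020 for 16 hr at 37C. After the beta-lactamase read, CellTiter-Glo was added to the same wells and luminescence read after 30 min at room temperature.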
# PGR (gene 5241) [6] = molecular target: PGR (gene 5241) (UniProt P06401); assay: TOX21_PR_LUC_Followup_Antagonist: Tox21 HEK293 Progesterone Receptor (PR) Antagonism Luciferase Follow-Up Assay (AID 2283938);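 also: curve fitted upward as signal gain over DMSO baseline despite antagonist label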
# How it was run: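 Cells are grown 5 days in charcoal-stripped-FBS assay medium, plated, left 5 h, then dosed with compound and incubated 16 h. ONE-Glo reagent is added and luminescence read after 30 min.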
# [7] = TOX21_PR_LUC_Followup_Antagonist_viability: Viability Assessment in the Tox21 HEK293 Progesterone Receptor (PR) Antagonism Luciferase Follow-Up Assay (AID 2283940)
# From the text: TOX21_PR_LUC_Followup is a secondary assay for specificity for the TOX21_PR_BLA_Agonist assay. To differentiate true PR agonists from cytotoxic substances, this follow up assay is multiplexed with a cell viability assay.TOX21_PR_LUC_Followup_Antagonist_viability is an assay readout measuring cellular ATP content and detected with CellTiter-Glo Luciferase-coupled ATP quantitation.TOX21_PR_LUC_Followup_Antagonist_viability used a type of viability reporter where loss-of-signal activity can be used to understand changes in the cell viability. Furthermore, this assay endpoint can be referred to as a secondary readout, because this assay has produced multiple assay endpoints where this one serves a viability function. To generalize the intended target to other relatable targets, this assay endpoint is annotated to the cell cycle intended target family, where the subfamily is cytotoxicity.
# Quality Control Precautions: Maintain cells below 85-90% confluence in culture medium. For assay purpose, the cells should be cultured in assay medium with 10% charcoal stripped FBS for 5 days with alternate day medium changed to fresh medium. Especially while in assay culture, the cells should not reach more than 85% confluence as they would become harder to detach if they reach over confluence.Assay Protocol: HEK293-PR-A-luc cells were dispensed at 3,000 cells/5 uL/well of culture medium into white wall/solid-bottom 1536-well plates using a Multidrop Combi (ThermoFisher Scientific, Waltham, MA) dispenser. After the assay plates were incubated at 37C and […] for 5 h, 23 nL of compounds dissolved in DMSO, positive controls or DMSO only was transferred to the assay plate by a Pintool station (Kalypsys, San Diego, CA). The plates were incubated at 37C and […] for 16 h. Then 4 uL of ONE-Glo reagent (Promega, Madison, WI) was added to each plate using a BioRAPTR Flying Reagent Dispenser (FRD) workstation (Beckman Coulter, Indianapolis, IN, USA) and luminescence was quantified on a ViewLux (PerkinElmer, Shelton, CT) plate reader after 30 min incubation at room temperature.
# DIO1 (gene 1733) = assay: CCTE_GLTED_hDIO1: CCTE's human Deiodinase 1 (DIO1) Inhibition Assay, Great Lakes Toxicology and Ecology Division (GLTED) Lab (AID 2283987);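 also: isolated human DIO1 enzyme in a cell-free setup rather than cells; enzyme activity read as free iodide liberated from substrate via Sandell-Kolthoff colorimetry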
# How it was run: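 Inhibition of human deiodinase 1 is scored as reduced iodide liberation after a 3 h enzyme–chemical incubation, detected colorimetrically by the Sandell-Kolthoff reaction against DMSO controls.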
# [8] = TOX21_PR_LUC_Followup_Agonist_viability: Viability Assessment in the Tox21 HEK293 Progesterone Receptor (PR) Agonism Luciferase Follow-Up Assay (AID 2283941);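 also: loss of signal means cytotoxicity so actives lower viability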
# How it was run: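 Cytotoxicity counter-readout in the PR-A luciferase reporter line HEK293, with 16 h compound exposure at 37C after cells were cultured in charcoal-stripped serum. Cellular ATP quantified by CellTiter-Glo luminescence.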
# PGR (gene 5241) [9] = molecular target: PGR (gene 5241) (UniProt P06401); assay: TOX21_PR_LUC_Followup_Agonist: Tox21 HEK293 Progesterone Receptor (PR) Agonism Luciferase Follow-Up Assay (AID 2283937; active = hit-call score of the fitted dose curve at least 0.9, where 1 is the maximum; inactive = score below 0.9)
# How it was run: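 Agonism scored as luciferase induction over DMSO, read by ONE-Glo after 30 min at RT. Compounds were incubated 16 h at 37C on HEK293-PR-A-luc cells (3,000/well, pre-plated 5 h) previously grown 5 days in charcoal-stripped serum.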
# Nucleoli Translocation, AR (gene 367), sequence (P10275 whole entry, looked up): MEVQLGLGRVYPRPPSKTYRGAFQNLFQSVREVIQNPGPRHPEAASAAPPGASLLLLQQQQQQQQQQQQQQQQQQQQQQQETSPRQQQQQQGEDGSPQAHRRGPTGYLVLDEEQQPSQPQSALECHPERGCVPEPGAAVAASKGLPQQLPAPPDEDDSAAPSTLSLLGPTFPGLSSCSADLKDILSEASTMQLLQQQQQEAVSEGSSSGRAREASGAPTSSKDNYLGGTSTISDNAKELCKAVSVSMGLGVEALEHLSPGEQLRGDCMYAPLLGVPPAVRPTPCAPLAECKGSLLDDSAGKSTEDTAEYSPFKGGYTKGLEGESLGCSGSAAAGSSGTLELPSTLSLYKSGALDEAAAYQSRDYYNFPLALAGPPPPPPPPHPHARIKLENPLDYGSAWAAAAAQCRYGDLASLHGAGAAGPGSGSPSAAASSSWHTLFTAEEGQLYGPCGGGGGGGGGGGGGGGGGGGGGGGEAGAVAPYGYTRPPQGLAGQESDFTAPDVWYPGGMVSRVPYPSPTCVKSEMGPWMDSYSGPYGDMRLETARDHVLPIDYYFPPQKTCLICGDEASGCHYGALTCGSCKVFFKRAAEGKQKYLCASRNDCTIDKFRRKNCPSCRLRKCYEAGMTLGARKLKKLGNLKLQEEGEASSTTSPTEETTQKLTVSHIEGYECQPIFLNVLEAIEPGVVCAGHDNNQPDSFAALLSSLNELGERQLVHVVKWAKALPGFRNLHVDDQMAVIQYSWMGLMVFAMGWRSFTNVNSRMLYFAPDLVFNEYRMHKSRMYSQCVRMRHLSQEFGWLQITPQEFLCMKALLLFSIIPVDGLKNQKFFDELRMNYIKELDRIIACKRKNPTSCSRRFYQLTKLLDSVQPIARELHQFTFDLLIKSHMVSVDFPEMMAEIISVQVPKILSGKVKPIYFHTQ
# PGR (gene 5241), sequence (P06401 whole entry, looked up): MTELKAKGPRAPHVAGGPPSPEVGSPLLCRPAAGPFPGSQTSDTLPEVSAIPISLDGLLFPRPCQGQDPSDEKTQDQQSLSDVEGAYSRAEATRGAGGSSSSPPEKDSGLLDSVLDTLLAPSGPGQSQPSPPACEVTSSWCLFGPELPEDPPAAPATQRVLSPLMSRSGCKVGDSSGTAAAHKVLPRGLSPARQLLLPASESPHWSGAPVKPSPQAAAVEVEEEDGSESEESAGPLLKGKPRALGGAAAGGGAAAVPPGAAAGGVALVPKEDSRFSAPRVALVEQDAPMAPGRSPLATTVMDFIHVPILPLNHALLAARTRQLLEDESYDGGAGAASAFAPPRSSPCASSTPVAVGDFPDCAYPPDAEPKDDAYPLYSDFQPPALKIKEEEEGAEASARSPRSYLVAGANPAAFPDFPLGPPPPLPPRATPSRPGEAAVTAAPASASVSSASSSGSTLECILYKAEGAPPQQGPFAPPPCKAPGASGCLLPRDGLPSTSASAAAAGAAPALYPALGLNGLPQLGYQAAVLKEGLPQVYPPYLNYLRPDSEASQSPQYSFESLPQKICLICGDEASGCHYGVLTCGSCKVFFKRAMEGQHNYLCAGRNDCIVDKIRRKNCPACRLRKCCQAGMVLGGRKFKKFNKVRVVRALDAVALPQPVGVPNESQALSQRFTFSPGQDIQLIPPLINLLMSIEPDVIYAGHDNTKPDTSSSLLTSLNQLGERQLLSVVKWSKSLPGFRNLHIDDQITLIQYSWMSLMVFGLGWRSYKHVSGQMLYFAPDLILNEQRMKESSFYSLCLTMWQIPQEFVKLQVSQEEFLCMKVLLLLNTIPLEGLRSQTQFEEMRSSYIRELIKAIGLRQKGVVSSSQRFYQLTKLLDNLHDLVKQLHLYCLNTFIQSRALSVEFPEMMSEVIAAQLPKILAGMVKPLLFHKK
smiles,measurement,setting,value
N#Cc1ccc(C(c2ccc(C#N)cc2)n2cncn2)cc1,outcome,[1],inactive
same,outcome,[2],inactive
COc1ccc(-c2coc3cc(O)cc(O)c3c2=O)cc1,AC50,PGR (gene 5241) [3],29.5 µM (active)
same,outcome,[4],inactive
same,outcome,[5],inactive
same,AC50,PGR (gene 5241) [6],81.7 µM (active)
same,outcome,[7],inactive
CCCCCC[C@@H](O)C/C=C\CCCCCCCC(=O)OCC(O)CO (stereo partly drawn),outcome,[1],inactive
same,outcome,[2],inactive
O=c1c(O)c(-c2ccc(O)cc2O)oc2cc(O)cc(O)c12,AC50,DIO1 (gene 1733),9.81 µM (active)
CC(=O)OCc1ccccc1,outcome,[1],inactive
same,outcome,[2],inactive
Cc1ccc(C)c(OCCCC(C)(C)C(=O)O)c1,outcome,[1],inactive
same,outcome,[2],inactive
CCCCCCCCCCCCc1ccc(O)cc1,AC50,DIO1 (gene 1733),31.5 µM (active)
CCC(C)c1ccccc1 (stereo not drawn),outcome,[1],inactive
same,outcome,[2],inactive
COc1ccc(C(=O)c2ccccc2)c(O)c1,AC50,[1],50 µM (active)
CN(C)Cc1cc(CN(C)C)c(O)c(CN(C)C)c1,outcome,[1],inactive
same,outcome,[2],inactive
CCCCCCCCCC(C)=O,outcome,[2],inactive
CCCCC(CC)COC(=O)/C=C/c1ccc(OC)cc1 (stereo not drawn),outcome,[1],inactive
same,outcome,[2],inactive
O=C(O)c1cc(O)c2ccccc2c1O,AC50,DIO1 (gene 1733),50.1 µM (active)
CCCCCCCCCCCCCC(=O)OC(C)C,outcome,[2],inactive
O=C(O)c1ccc2c(c1)C(=O)OC2=O,outcome,[1],inactive
same,outcome,[2],inactive
CCCCC/C=C\C/C=C\CCCCCCCC(=O)O,AC50,DIO1 (gene 1733),19.2 µM (active)
Oc1ccc(/C=C/c2cc(O)cc(O)c2)cc1,AC50,[1],5.07 µM (active)
Nc1ccc(C(=O)OCCCOC(=O)c2ccc(N)cc2)cc1,outcome,PGR (gene 5241) [3],inactive
same,outcome,[4],inactive
same,outcome,[5],inactive
same,outcome,PGR (gene 5241) [6],inactive
same,outcome,[8],inactive
Oc1ccc(-c2ccccc2)c(Cl)c1,AC50,PGR (gene 5241) [3],25.7 µM (active)
same,outcome,[4],inactive
same,outcome,[5],inactive
same,outcome,PGR (gene 5241) [9],inactive
same,AC50,PGR (gene 5241) [6],29.7 µM (active)
same,outcome,[7],inactive
same,AC50,[1],13.8 µM (active)
same,AC50,[2],13.4 µM (active)
CCCCCCCCCCCCCCCCCCOS(=O)(=O)O,AC50,DIO1 (gene 1733),90.1 µM (active)
COc1cc(O)c(C(=O)c2ccccc2)cc1S(=O)(=O)O,outcome,[1],inactive
c1ccc2c(c1)[nH]c1ccccc12,outcome,PGR (gene 5241) [3],inactive
same,outcome,[4],inactive
same,outcome,[5],inactive
same,outcome,PGR (gene 5241) [9],inactive
same,outcome,PGR (gene 5241) [6],inactive
same,outcome,[7],inactive
same,outcome,[8],inactive
same,AC50,[1],8.38 µM (active)
same,outcome,[2],inactive
CCCCCCCOC(=O)c1ccc(O)cc1,AC50,DIO1 (gene 1733),75 µM (active)
CCc1cccc(C)c1N,outcome,[1],inactive
same,outcome,[2],inactive
C=C1C[C@H]2[C@@H]3C=C(C)C4=CC(=O)CC[C@]4(C)[C@H]3CC[C@]2(C)[C@@]1(OC(C)=O)C(C)=O,AC50,[1],0.0947 µM (active)
same,AC50,[2],4 µM (active)
